High-throughput results from PubChem BioAssay.
A selection: hits, their analogues and other compounds. The true share with any hit is near 11%.
JMJD2A Tudor = JMJD2A Tudor domain (human) inhibition; AlphaScreen JMJD2A-Tudor / H3K4me3 peptide binding; Potency, µM (series often up to 114 µM), hits mostly inhibitors; O75164; hit rate 4.4% among 390,000; further: nearly all actives have a fitted effect of over 50% in size
BAZ2B inh = BAZ2B (human) inhibition; Q9UIF8; AlphaScreen BAZ2B-H3K14Ac peptide displacement; Potency, µM (doses to about 114 µM), usual class: inhibitors; hit rate 4.4% among 360,000; AID 504333; further: nearly all actives have a fitted effect of over 60% in size
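Protein-peptide AlphaScreen: BAZ2B 50 nM, b-H3K14Ac 50 nM, 1x PBS pH 7.4 + 0.01% Tween-20. Preincubation 30 min RT; cpd 30 min RT (top 110 uM); beads 20 min RT, light-protected.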
HP1b chromo inh = inhibitors of HP1-beta chromodomain binding to methylated histone tails. hit rate 0.56% among 390,000. AlphaScreen HP1-beta / biotin-H3K9me3 peptide binding. AID 540317. Potency, µM (doses to about 114 µM), usual class: inhibitors; further: nearly all actives have a fitted effect of over 70% in size
Target sequence (P83916 whole entry, looked up): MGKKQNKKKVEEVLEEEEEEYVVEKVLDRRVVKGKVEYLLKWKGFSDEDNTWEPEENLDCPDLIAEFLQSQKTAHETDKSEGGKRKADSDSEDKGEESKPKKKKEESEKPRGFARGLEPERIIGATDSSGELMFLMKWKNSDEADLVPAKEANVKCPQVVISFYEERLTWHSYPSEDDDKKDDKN
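HP1-beta protein (50 nM final) preincubated 30 min at room temperature with biotinylated H3(1-18)K9me3 peptide (50 nM) in PBS pH 7.4, 0.01% Tween-20, then compound added for 30 min. AlphaScreen streptavidin donor/nickel chelate acceptor beads (10 ug/mL final), 30 min dark, luminescence read.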
L3MBTL1 block = inhibitors of human L3MBTL1 | hit rate 0.66% among 230,000 | Q9Y468 | AID 485360 | AlphaScreen L3MBTL1–H3K9me1 peptide binding | Potency, µM (doses to about 57.1 µM), actives largely listed as inhibitors; further: nearly all actives have a fitted effect of over 60% in size
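L3MBTL1 (50 nM) pre-complexed 30 min with biotinylated H3(1-15)K9me1 peptide (75 nM), then compounds added for 30 min at room temperature; AlphaScreen streptavidin donor/nickel chelate acceptor beads (10 ug/mL final) read after 30 min dark incubation.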
G9a inh = blocks human histone lysine methyltransferase G9a; G9a H3K9 monomethylation, AlphaScreen, 2 h; Potency, µM (highest dose often 102 µM), hits mostly inhibitors; Q96KQ7; hit rate 8.8% among 350,000; further: nearly all actives have a fitted effect of over 75% in size
Target sequence (Q96KQ7 913-1193 limits assumed): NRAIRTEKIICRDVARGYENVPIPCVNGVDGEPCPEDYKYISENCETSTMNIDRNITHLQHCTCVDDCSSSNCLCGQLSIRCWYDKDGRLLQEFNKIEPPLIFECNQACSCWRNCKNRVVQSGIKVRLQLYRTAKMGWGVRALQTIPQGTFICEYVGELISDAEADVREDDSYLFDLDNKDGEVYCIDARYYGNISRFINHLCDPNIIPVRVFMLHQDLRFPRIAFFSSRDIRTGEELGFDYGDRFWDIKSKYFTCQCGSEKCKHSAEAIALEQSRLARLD
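AlphaScreen read-out: biotin-H3K9 peptide (500 nM) methylation by 20 nM enzyme with 20 uM SAM, 2 h at room temperature after 15 min compound preincubation; anti-monomethyl H3K9 antibody plus donor/acceptor beads, 10 min dark.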
Hits are given with their value; . = inactive; ? = inconclusive; / = no result given; [ ] = dose if it differs, or a comment. The call rests on the fitted dose curve; in most records, active means well fitted inhibition curve with a large enough effect; inconclusive means small, poorly fitted or top-dose-only effect; inactive means no such curve, though single readings can be large or run the other way.

SMILES | JMJD2A Tudor | BAZ2B inh | HP1b chromo inh | L3MBTL1 block | G9a inh
Cc1ccccc1CN1CCN(CC(=O)NCc2ccccc2Cl)C1=O | . | . | . | / | .
Cc1ccc(CSc2nc3cccnc3n2Cc2nc(-c3ccccc3F)oc2C)cc1 | . | . | . | / | ?
CCN(CC)C(=O)c1cc([N+](=O)[O-])cc2c1-c1ccc([N+](=O)[O-])cc1C2=C(C#N)C#N | ? | ? | . | . | 50.1µM
CN1CCN(S(=O)(=O)c2ccc(NC(=S)NC(=O)c3ccccc3)cc2)CC1 | . | ? | . | / | ?
COc1ccc(C(=O)NCc2nnc(SCC(=O)c3ccccc3)o2)cc1 | . | . | . | / | .
COc1ccc2oc(=O)c(C(=O)NCCc3c(C)[nH]c4ccc(C)cc34)cc2c1 | ? | 25µM | ? | / | ?
Cc1ccc(N2CCN(C(=O)c3nn(C)c4c3CSc3ccccc3-4)CC2C)cc1 (centres undefined) | . | . | . | / | .
O=C(NCCc1ccccc1)C(=O)NCC(c1cccnc1)N1CCN(c2ccccc2F)CC1 (centres undefined) | . | . | . | / | .
CCCSc1ncc(Cl)c(C(=O)Nc2sc(C(C)=O)c(C)c2C(=O)OCC)n1 | . | . | . | / | .
CCNc1nc(C#N)nc(NCC)n1 | . | / | . | / | /
COc1cc(/C=C2\SC(=S)N(CCC(=O)Nc3ccccn3)C2=O)cc(OC)c1OC | . | . | . | / | 7.9µM
COc1ccc(C2C(C(C)=O)=C(O)C(=O)N2Cc2ccccc2)c(OC)c1 (centres undefined) | . | . | . | / | 50.1µM
CCCN(CC1CC1)C(=S)NC(=O)c1ccc(S(=O)(=O)N2CCOCC2)cc1 | . | / | . | . | 28µM
O=C(C[n+]1cc(Br)cc2ccccc21)c1ccc(Cl)cc1 | ? | . | . | / | 50µM
Cc1cccc(C(=O)N/C(=C\c2ccco2)C(=O)N2CCCCCC2)c1 | . | . | . | / | ?
COc1cc(CNCc2ccccn2)ccc1OCc1c(Cl)cccc1Cl | ? | 89µM | . | ? | .
Fc1cccc(/C=N/Nc2ccc(Cl)nn2)c1 | . | ? | . | / | .[0.501 µM]
CN(C)CCN(Cc1ccccc1)S(=O)(=O)c1ccc2[nH]c(=O)ccc2c1 | . | . | . | / | .
CCN(CC)CCCOc1ccc(Cl)c(Cl)c1 | 0.89µM | ? | . | . | 10µM
COc1cc(-c2nc(C(N)=O)c3c(n2)n(-c2cccc(C)c2)c(=O)n3C)cc(OC)c1OC | . | . | . | / | .
Cn1c(Cc2ccccc2)nnc1SCC(=O)c1cccs1 | . | . | . | / | 50µM
O=C(Nc1cccc2nsnc12)c1cc2c(cc1Cl)Sc1nccn1S2(=O)=O | . | / | . | / | /
CC(C)(C)OC(=O)CNC(=O)c1nc[nH]c1C(=O)NCC(=O)OC(C)(C)C | ? | ? | . | / | ?
CNc1oc(-c2cccs2)nc1C#N | . | . | . | . | ?
O=C(O)c1ccc2c(c1)C(=O)N(Cc1ccco1)C2=O | ? | . | . | . | 56.2µM
SMILES | JMJD2A Tudor | BAZ2B inh | HP1b chromo inh | L3MBTL1 block | G9a inh
CCc1cccc(-n2c(=O)c3cccnc3n2CC(=O)Nc2ccc(F)c(C)c2)c1 | . | . | . | / | .
Cc1cc(NC(=O)CSc2sc3c(O)cc(=O)[nH]c3c2C#N)ccc1Br | . | 79µM | . | / | 35µM
CCOc1cc(CNc2ccc(O)cc2)cc(Br)c1OCc1ccccc1F | 50.1µM | . | 17.8µM | 15.8µM | 11.2µM
O=C(N/N=C/c1ccc(OC(F)F)cc1OC(F)F)NC1CCCCC1 | . | . | . | . | .
CC(=O)Nc1nc2ccccc2n1CCN1CCOCC1 | 4.5µM | . | . | . | ?
CCc1nnc(SCc2nc(-c3ccccc3Cl)oc2C)c2cc3sc(C)cc3n12 | . | . | . | / | .
Nc1nc(=S)c2ncn(C3CCCC3)c2[nH]1 | 50µM | ? | ? | . | .[0.501 µM]
CN1CCN(CCC(=O)Nc2ccc(Cl)cc2)CC1 | . | . | . | / | 11µM
